This note sets out measurements from PubChem BioAssay (Tox21).

Values without a mark were called inactive. Results filed as inconclusive are left out. The source made the active and inactive calls. Unless noted, the call rests on the fitted dose curve; in most records, active means well fitted curve in the direction sought with a large enough effect in the repeat runs; inconclusive means weak or mixed curves; inactive means no such curve, though single readings can be large; an effect the other way counts as inactive or inconclusive.

A short description of assay [1]: qHTS assay to identify small molecule agonists of the sonic hedgehog signaling (Shh) pathway (AID 1259368; calls by dose curve;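 further: NIH/3T3-derived 3T3Gli1-Luc cells carrying a stable Gli1-driven firefly luciferase reporter; series mostly up to about 92 µM; nearly all actives have a fitted effect of over 15% in size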). Put shortly: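 Steps: seed 3T3 Gli1-Luc cells, incubate 4 hr at 37 C, pin-transfer compounds in DMSO alongside a positive control, incubate 24 hr, add luciferase detection reagent, wait 30 min at room temperature, read luminescence.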
The nature of assay [2]: qHTS assay to identify small molecule antagonists of the sonic hedgehog signaling (Shh) pathway (AID 1259369; calls by dose curve; further: nearly all actives have a fitted effect of over 45% in size; further: potency means the concentration at half of the fitted maximal effect). The method, boiled down: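 Inhibition of Shh signalling is measured as reduced Gli1-response-element firefly luciferase output in an NIH/3T3-derived stable reporter clone stimulated with conditioned medium for 24hr.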
For orientation: In qHTS, concentration-response curves come from the screen itself.

For assay [3], the target named is Estrogen receptor beta (Homo sapiens) (UniProt Q92731). The experiment in a line: qHTS assay to identify small molecule agonists of the estrogen receptor beta (ER-beta) signaling pathway (AID 1259377; active means well fitted activation curve with a large enough effect in the signal ratio in the repeat runs, not every such curve was filed as active; the % refers to the signal ratio). Put shortly: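 ER-beta-UAS-bla HEK293T cells in medium with 2% charcoal-stripped FBS were exposed to compounds for 16 h at 37C. Beta-lactamase reporter activity was read as fluorescence after 2 h with LiveBLAzer B/G FRET substrate at room temperature.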

Assay [4] has the same target. The experiment in a line: qHTS assay to identify small molecule antagonists of the estrogen receptor beta (ER-beta) signaling pathway (AID 1259378; active means well fitted inhibition curve with a large enough effect in the signal ratio in the repeat runs, not every such curve was filed as active; the % refers to the signal ratio). The method, boiled down: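 ER-beta-UAS-bla HEK293T cells in 2% charcoal-stripped FBS medium treated with compound plus 1nM final 17-beta-estradiol for 16 hr at 37C. Beta-lactamase reporter read by FRET substrate fluorescence after 2 hours at room temperature.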

A short description of assay [5]: qHTS assay to identify small molecule agonists of the androgen receptor (AR) signaling pathway in the presence of an antagonist - cell viability counter screen (AID 1259379).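 Further: MDA-kb2 human breast cancer cells carrying an MMTV luciferase reporter; series mostly up to about 92 µM; nearly all actives have a fitted effect of over 25% in size.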 Put shortly: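 Fluorescence from CellTiter-Fluor, added after 15 hr and read 1 hr later, gave cell viability. Cells were MDA-kb2 exposed to compounds (15 concentrations) in the presence of 3.0uM nilutamide at 37C, 0% CO2.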

Assay [6] can be described thus: qHTS assay to identify small molecule agonists of the estrogen receptor beta (ER-beta) signaling pathway - cell viability counter screen (AID 1259380). Further: nearly all actives have a fitted effect of over 30% in size. Put shortly: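 Same-well viability counter screen. Cells: ER-beta-UAS-bla HEK293T, plated 6 hr before compound, in 2% charcoal-stripped FBS. Compound exposure 16 hr, 37C; viability by CellTiter-Glo luminescence after 30 min at room temperature.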

A short description of assay [7]: qHTS assay to identify small molecule antagonists of the estrogen receptor beta (ER-beta) signaling pathway - cell viability counter screen (AID 1259382). Further: series mostly up to about 92 µM; nearly all actives have a fitted effect of over 55% in size. The method, boiled down:
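Following a 6 hr plating period, HEK293T cells carrying a UAS-driven beta-lactamase reporter under ER-beta control received compounds and 1nM E2 (final). After 16 hr at 37C and 2 hr substrate loading, CellTiter-Glo luminescence indicated viability.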

A short description of assay [8]: qHTS assay to identify small molecule agonists or antagonists of the thyroid stimulating hormone receptor (TSHR) signaling pathway - wild type cell line counter screen (AID 1259384; calls by dose curve). The method, boiled down: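 Wild-type Hek293 cells, 800/well, 18 h at 37C, then compound with Ro20-1724 for 30 min RT. cAMP by HTRF (cAMP-d2/anti-cAMP cryptate), 1 h RT, fluorescence read. 15 concentrations, triplicates.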

In assay [9] the target is Thyrotropin receptor (Homo sapiens) (UniProt P16473). The assay can be described thus: qHTS assay to identify small molecule antagonists of the thyroid stimulating hormone receptor (TSHR) signaling pathway (AID 1259385; calls by dose curve; further: nearly all actives have a fitted effect of over 20% in size). Put shortly: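 TSHR-HEK293 cells (800/well) plated 18 h, then compounds with Ro20-1724 and TSH at 1.5 ng/mL final, 30 min at room temperature. cAMP quantified by HTRF (cAMP-d2/anti-cAMP-cryptate, 1 h); 15 concentrations in triplicate.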

The nature of assay [10]: qHTS assay to identify small molecule agonists of the estrogen receptor alpha (ER-alpha) signaling pathway in the presence of an antagonist - cell viability counter screen (AID 1259386).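 Further: series mostly up to about 92 µM; cells exposed to compounds for 22 h at 37 °C before the viability read; nearly all actives have a fitted effect of over 30% in size.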 The method, boiled down: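 Cells are starved of estrogens for 5 days in charcoal-stripped serum, seeded for 24hr and co-treated with ICI-182,780 (10.0nM final) and test compounds. After 22hr at 37C, viability is read as CellTiter-Fluor fluorescence.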

In assay [11] the target is Progesterone receptor (Homo sapiens) (UniProt P06401). The assay can be described thus: qHTS assay to identify small molecule agonists of the progesterone receptor (PR) signaling pathway (AID 1346784; calls by dose curve; further: nearly all actives have a fitted effect of over 30% in size). The method, boiled down: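 PR-UAS-bla HEK 293T cells (beta-lactamase reporter under UAS) in 2% charcoal-stripped FBS, dosed with 23 nL compound after 6 hr, incubated 16hr at 37C. LiveBLAzer B/G FRET substrate added, fluorescence read after 2 hours.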

Assay [12] has the same target. The experiment in a line: qHTS assay to identify small molecule antagonists of the progesterone receptor (PR) signaling pathway (AID 1346795; active means well fitted inhibition curve with a large enough effect in the signal ratio in the repeat runs, not every such curve was filed as active; the % refers to the signal ratio). Put shortly:
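PR-UAS-bla HEK293T cells with beta-lactamase reporter under UAS control, in 2% charcoal-stripped FBS, treated with compounds plus 1 nM promegestone (R5020, final) for 16 hr at 37C. Read-out: FRET beta-lactamase substrate fluorescence after 2 hr at room temperature.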

Assay [13] is described as follows: qHTS assay to identify small molecule antagonists of the progesterone receptor (PR) signaling pathway - cell viability counter screen (AID 1346798). Further: series mostly up to about 92 µM; nearly all actives have a fitted effect of over 50% in size. The method, boiled down:
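PR-UAS-bla HEK293T cells, 3,000/well in 2% charcoal-stripped FBS medium, dosed with compounds plus R5020 agonist and incubated 16 h at 37C. Viability then measured in the same wells by CellTiter-Glo luminescence after 30 min at RT.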

Assay [14] is described as follows: qHTS assay to identify small molecule agonists of the progesterone receptor (PR) signaling pathway - cell viability counter screen (AID 1346799; calls by dose curve; further: nearly all actives have a fitted effect of over 45% in size). Put shortly:
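Counter screen in the PR-UAS-bla HEK293T wells (2% charcoal-stripped FBS, 16 h compound exposure at 37 C) after the bla read. CellTiter-Glo added, 30 min at room temperature, luminescence read as cell viability.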

The nature of assay [15]: qHTS assay to identify small molecule antagonists of the TGF-beta/Smad signaling pathway - cell viability counter screen (AID 1346824). Further: nearly all actives have a fitted effect of over 50% in size. The method, boiled down:
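SBE-bla HEK 293T cells, incubated overnight, then compound plus 0.25 ng/mL TGF-beta1 (stock added) for 5 hr at 37 C. Viability was read in the same wells by CellTiter-Glo luminescence after 30 min at room temperature.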

A short description of assay [16]: qHTS assay to identify small molecule agonists of the TGF-beta/Smad signaling pathway - cell viability counter screen (AID 1346829). Further: top concentration of the series differs between compounds; nearly all actives have a fitted effect of over 45% in size. Put shortly: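 HEK 293T SBE-bla line, 5 hr compound exposure at 37 C, multiplexed CellTiter-Glo viability read by luminescence.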
A short description of assay [17]: qHTS assay to identify small molecule agonists of the TGF-beta/Smad signaling pathway (AID 1346859; active means well fitted activation curve with a large enough effect in the signal ratio in the repeat runs, not every such curve was filed as active; the % refers to the signal ratio; further: series mostly up to about 77 µM). The method, boiled down:
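SBE-bla HEK293T cells plated overnight, then compound exposure for 5 h at 37 C. Beta-lactamase reporter read with LiveBLAzer B/G FRET substrate after 2 h at room temperature, fluorescence at 405 nm excitation, 460/530 nm emission.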

Assay [18] addresses Thyrotropin-releasing hormone receptor (Homo sapiens) (UniProt P34981). The assay can be described thus: qHTS assay to identify small molecule antagonists of the thyrotropin-releasing hormone receptor (TRHR) signaling pathway (AID 1346877; active means well fitted inhibition curve with a large enough effect in the repeat runs, not every such curve was filed as active; further: series mostly up to about 51 µM). The method, boiled down: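 Cells (TRHR-HEK293) are plated and kept 18 h at 37 °C/5% CO2. A calcium-sensitive dye is added for 2 h, compound follows for 5 min at room temperature, and TRH is then given at 1 nM final.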

The target of assay [19] is Estrogen receptor (Homo sapiens) (UniProt P03372). The experiment in a line: qHTS assay to identify small molecule agonists of the estrogen receptor alpha (ER-alpha) signaling pathway in the presence of an antagonist (AID 1259383; calls by dose curve; further: top concentration of the series differs between compounds; nearly all actives have a fitted effect of over 15% in size). Put shortly: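 Cells are hormone-deprived for 5 days (charcoal-stripped FBS, no phenol red), plated for 24hr, spiked with 10.0nM ICI-182,780, then dosed at 15 concentrations. After 22hr at 37C, ONE-Glo luminescence reports ERE-luciferase activity.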
Chain of Estrogen receptor (Homo sapiens) (P03372 whole entry, looked up): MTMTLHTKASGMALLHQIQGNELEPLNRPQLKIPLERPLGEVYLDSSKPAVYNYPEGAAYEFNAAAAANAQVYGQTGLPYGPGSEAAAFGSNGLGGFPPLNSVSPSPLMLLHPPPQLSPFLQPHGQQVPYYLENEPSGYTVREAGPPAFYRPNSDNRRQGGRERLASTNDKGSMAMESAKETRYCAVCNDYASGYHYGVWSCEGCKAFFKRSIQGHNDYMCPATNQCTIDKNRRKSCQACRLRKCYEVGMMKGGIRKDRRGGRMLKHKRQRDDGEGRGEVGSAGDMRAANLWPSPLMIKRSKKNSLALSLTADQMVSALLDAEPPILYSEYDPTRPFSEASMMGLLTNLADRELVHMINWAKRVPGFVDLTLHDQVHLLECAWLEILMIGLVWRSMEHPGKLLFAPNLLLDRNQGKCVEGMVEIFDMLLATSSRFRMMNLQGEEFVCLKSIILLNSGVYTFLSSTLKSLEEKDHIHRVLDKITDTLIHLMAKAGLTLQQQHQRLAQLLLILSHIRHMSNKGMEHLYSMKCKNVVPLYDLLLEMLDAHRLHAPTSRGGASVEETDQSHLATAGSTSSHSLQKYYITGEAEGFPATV

Chain of Progesterone receptor (Homo sapiens) (P06401 whole entry, looked up): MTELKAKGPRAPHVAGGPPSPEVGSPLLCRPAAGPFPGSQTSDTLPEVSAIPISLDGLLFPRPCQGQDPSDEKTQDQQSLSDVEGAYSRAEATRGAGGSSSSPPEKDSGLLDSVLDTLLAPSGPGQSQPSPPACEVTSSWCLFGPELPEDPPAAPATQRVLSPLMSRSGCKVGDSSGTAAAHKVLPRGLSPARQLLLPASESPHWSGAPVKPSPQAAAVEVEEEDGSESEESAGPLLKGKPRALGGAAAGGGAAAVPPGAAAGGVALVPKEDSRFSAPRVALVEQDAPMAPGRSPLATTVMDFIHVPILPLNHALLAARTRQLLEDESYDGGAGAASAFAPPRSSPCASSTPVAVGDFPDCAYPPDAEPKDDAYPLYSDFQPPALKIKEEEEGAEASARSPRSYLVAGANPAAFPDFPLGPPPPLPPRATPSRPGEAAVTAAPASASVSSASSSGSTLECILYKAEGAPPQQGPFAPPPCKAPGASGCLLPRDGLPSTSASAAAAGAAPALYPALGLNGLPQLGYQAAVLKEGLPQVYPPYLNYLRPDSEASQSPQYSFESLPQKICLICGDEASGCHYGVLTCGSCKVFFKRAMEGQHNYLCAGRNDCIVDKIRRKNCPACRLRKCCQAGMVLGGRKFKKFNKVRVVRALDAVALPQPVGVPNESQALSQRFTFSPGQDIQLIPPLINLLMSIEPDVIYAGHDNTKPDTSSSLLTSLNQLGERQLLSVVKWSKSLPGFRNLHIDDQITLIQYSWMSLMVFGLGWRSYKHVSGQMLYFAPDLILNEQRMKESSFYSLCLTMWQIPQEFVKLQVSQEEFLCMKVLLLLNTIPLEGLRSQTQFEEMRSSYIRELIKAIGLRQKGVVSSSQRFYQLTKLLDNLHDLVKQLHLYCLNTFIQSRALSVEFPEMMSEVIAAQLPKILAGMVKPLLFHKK
Chain of Thyrotropin-releasing hormone receptor (Homo sapiens) (P34981 whole entry, looked up): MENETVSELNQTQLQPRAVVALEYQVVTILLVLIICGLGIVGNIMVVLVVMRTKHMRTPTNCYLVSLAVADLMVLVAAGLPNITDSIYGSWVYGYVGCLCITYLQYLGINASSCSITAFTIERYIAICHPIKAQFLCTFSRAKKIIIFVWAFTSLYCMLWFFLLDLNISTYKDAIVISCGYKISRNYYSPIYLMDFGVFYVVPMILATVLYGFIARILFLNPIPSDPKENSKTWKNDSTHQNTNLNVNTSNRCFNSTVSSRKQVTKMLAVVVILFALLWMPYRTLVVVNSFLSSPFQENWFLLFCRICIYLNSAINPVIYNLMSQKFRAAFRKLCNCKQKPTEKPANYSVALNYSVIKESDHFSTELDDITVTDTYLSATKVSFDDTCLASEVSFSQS
Chain of Thyrotropin receptor (Homo sapiens) (P16473 whole entry, looked up): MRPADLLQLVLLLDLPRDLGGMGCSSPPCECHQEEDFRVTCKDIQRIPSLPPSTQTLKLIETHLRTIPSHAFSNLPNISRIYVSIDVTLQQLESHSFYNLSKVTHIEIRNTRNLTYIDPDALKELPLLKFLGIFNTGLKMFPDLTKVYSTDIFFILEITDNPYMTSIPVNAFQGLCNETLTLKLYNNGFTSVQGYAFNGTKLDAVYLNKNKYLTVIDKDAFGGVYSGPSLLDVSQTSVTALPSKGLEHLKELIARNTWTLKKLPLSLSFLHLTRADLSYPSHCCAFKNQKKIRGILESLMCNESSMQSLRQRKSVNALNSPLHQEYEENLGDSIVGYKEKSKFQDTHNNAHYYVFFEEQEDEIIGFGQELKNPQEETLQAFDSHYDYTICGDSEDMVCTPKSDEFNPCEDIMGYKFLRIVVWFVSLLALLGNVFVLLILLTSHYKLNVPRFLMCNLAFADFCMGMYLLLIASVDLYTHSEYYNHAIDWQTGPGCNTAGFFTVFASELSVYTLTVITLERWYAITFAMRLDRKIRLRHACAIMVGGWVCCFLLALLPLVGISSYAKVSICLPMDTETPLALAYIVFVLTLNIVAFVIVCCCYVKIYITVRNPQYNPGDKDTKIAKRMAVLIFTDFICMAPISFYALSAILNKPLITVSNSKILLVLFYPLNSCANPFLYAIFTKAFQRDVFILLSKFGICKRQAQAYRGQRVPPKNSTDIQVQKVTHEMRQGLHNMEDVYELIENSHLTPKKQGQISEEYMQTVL
Chain of Estrogen receptor beta (Homo sapiens) (Q92731 whole entry, looked up): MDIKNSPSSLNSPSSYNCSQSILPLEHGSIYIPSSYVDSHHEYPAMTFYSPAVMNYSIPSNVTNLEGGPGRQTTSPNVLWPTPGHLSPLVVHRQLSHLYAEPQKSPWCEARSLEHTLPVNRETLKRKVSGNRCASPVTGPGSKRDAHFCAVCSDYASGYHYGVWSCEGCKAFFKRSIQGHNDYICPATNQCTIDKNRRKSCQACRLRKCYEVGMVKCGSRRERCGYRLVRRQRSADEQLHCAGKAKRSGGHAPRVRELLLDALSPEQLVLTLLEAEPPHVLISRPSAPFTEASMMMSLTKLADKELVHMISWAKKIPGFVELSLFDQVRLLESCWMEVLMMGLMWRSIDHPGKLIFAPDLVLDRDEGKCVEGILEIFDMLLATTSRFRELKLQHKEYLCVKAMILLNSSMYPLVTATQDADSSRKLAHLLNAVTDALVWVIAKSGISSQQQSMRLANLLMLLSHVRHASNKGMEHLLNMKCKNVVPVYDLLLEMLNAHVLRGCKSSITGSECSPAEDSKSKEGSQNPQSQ

With `Cc1ccccc1Br`, the Potency entry in assay [1], in [2], in [4], in assay [5], in [6] and in assay [7] was “inactive” in each case. Further, the Potency result in assay [9], in assay [11], in assay [12], in assay [13] and in assay [14] was “inactive” in each case. Further, the call in assay [3], in assay [8], in [10], in [15], in [16] and in assay [17] was inactive. Further, the call in assay [18] was inactive.

With `O=C(O)/C=C/c1ccc(Cn2ccnc2)cc1`, the Potency entry in assay [1], in assay [2], in assay [4], in assay [5], in assay [6] and in assay [7] was “inactive” each time. Also, the Potency entry in [12], in assay [13] and in [14] was “inactive” in each case. In addition, the call in assay [3], in [10], in [15], in assay [16], in assay [17] and in assay [18] was inactive.

Take `C[C@H](O)C(=O)Nc1c(I)c(C(=O)NC(CO)CO)c(I)c(C(=O)NC(CO)CO)c1I`: the Potency entry in assay [1], in assay [2], in [4], in [5], in assay [6] and in assay [19] was “inactive” throughout. Moreover, the Potency entry in assay [9], in assay [11], in [12], in [13] and in assay [14] was “inactive” each time. Besides, the call in [3], in assay [8], in assay [10], in assay [15], in assay [16] and in assay [17] was inactive.

With `N#CC1(O)CCCCC1`, the Potency entry in assay [1], in assay [4], in assay [5], in assay [6], in assay [7] and in [9] was “inactive” in each case. Further, the Potency result in assay [11], in [12], in [13] and in assay [14] was “inactive” throughout. Moreover, the Potency in [2] was 12.3 µM (active). For the same molecule, the molecule was called inactive in assay [3], in assay [8], in [10], in [16] and in assay [17].

On to `CC(C)(C)OC(=O)N1C[C@@H](F)C[C@H]1C(=O)O`, for which the Potency entry in assay [1], in [2], in assay [4], in assay [5], in assay [6] and in assay [19] was “inactive” throughout. In addition, the Potency result in assay [9], in assay [11], in assay [12], in assay [13] and in [14] was “inactive” each time. The result in [3], in [8], in assay [10], in assay [15], in [16] and in assay [17] was inactive. Moreover, in assay [18], the molecule was classed as inactive.

As for `CC(C)COC(=O)C(C)C`, the Potency result in assay [1], in [2], in [4], in assay [5], in [6] and in assay [19] was “inactive” each time. Further, the Potency result in assay [9] and in assay [13] was “inactive” each time. Further, the molecule was called inactive in assay [3], in assay [8], in assay [15], in [16], in assay [17] and in assay [18].

Turning to `Nc1cc(N)cc(C(=O)O)c1`, the Potency result in [1], in assay [2], in [4], in [5], in assay [6] and in assay [7] was “inactive” in each case. The Potency entry in [19], in assay [13] and in assay [14] was “inactive” throughout. In addition, the outcome in [3], in assay [8], in [10], in [16] and in [17] was inactive.

Regarding `CC(=O)OC(C)(C)C`, the Potency entry in assay [1], in assay [2], in assay [4], in [5], in assay [6] and in assay [7] was “inactive” in each case. In addition, the Potency entry in assay [19], in assay [11], in assay [12], in assay [13] and in [14] was “inactive” each time. Besides, the result in [3], in [10], in assay [15], in [16], in [17] and in assay [18] was inactive.
